For twelve compounds, growth results are on record in PubChem BioAssay (NCI).

About 83,000 compounds went through this panel and 20% of them were active in at least one assay; those are over-represented in the sample as a whole.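 Assay: single dose, 48 h. Readout: percent growth (0 = no net growth; negative = cell death). Active: <10.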 A number with no mark means an inactive call. Activity calls are given as the source filed them.

Holding throughout (assay): NCI-60 one-dose screen, 48 h (100 = growth as untreated, 0 = no growth, -100 = all killed)
Common to all, as to settings: 10 µM unless noted

Assay [1] deals with NCI-H23 lung.
Assay [2] deals with NCI-H226 lung.
Assay [3] relates to NCI-H322M lung.
Assay [4] deals with HOP-62 NSCLC.
Assay [5] relates to NCI-H460 lung.
The subject of assay [6] is HOP-92 NSCLC.
The test system of assay [7] is NCI-H522 lung.
Assay [8] concerns A549/ATCC NSCLC.
The test system of assay [9] is 786-0 renal.
Assay [10] relates to COLO 205 colon.

For `O=C1C(N2CCN(c3ccccc3)CC2)=C(Cl)C(=O)c2ncccc21`, the growth in assay [1] was 46.3%; in [2] it was 91.3%; in [3] it was 95.2%; in assay [4], 63.9%; in [5] it was 38.7%; in assay [6] it was 128%. The growth in assay [7] is -16.2% (active); in assay [8], 91.5%; in assay [9], 105%; in assay [10] it was 65.2%.

For the compound `COc1cc(/C=C2/C(=O)Nc3ccc(Cl)cc32)ccc1OCc1ccc(Cl)cc1`, the growth in assay [1] was 81.2%; in [2] it was 95.7%; in assay [3] it was 89.3%; in assay [4] it was 92.1%; in assay [5], 70.5%; in [6], 88.3%. In addition, the growth in assay [7] was 87.9%; in assay [8], 84.9%; in [9] it was 100%; in assay [10], 93.4%.

On to `N#Cc1nc(-c2ccc(Cl)cc2)oc1N1CCC(S(=O)(=O)N2CCOCC2)CC1`, for which the growth in [1] is 96.5%; in assay [2] it was 94.6%; in [3], 92.2%; in assay [4], 94.6%; in assay [5], 103%; in assay [6] it was 100%. Besides, the growth in [7] is 87.2%; in assay [8], 99.9%; in assay [9], 93.5%; in assay [10], 116%.

Consider `N#Cc1cccc(-c2cc(-c3ccc4c(c3)OCCO4)[nH]n2)c1`, for which the growth was 50% in assay [1]; 72.2% in assay [2]; 54.8% in [3]; 43.5% in [4]; 15% in assay [5]; 75.5% in assay [6]. Further, the growth in assay [7] is 23.8%; in assay [8], 47.8%; in assay [9], 63.4%; in [10], 20.2%.

For `Cc1ccc(-c2csc(N/N=C/c3cccs3)n2)cc1`, the growth in assay [1] was 79.4%; in assay [2] it was 70.1%; in assay [3], 97%; in assay [4], 95.3%; in assay [5], 99.4%; in assay [6], 87.3%. Also, the growth is 73.3% in [7], 84.2% in assay [8], 97.5% in [9] and 115% in assay [10].

As for `O=C1[C@H]2Cc3c([nH]c4ccccc34)[C@H](c3ccc(Br)cc3)N2C(=O)CN1C1CCN(CC2CCCCC2)CC1`, the growth in assay [1] is 83.5%; in [2] it was 92.5%; in assay [3], 92.8%; in [4] it was 82.2%; in [5] it was 54.1%; in [6], 77.2%. Moreover, the growth in assay [7] is 83.6%; in assay [8], 79.4%; in assay [9] it was 83.4%; in [10], 81.3%.

Consider `CC(C)=CCC[C@](C)(O)[C@H]1CC[C@]2(C)[C@@H]1CC[C@@H]1[C@@]3(C)CC[C@H](N)C(C)(C)[C@@H]3CC[C@]12C`, for which the growth in [1] was 76.5%; in assay [2], 93.1%; in assay [3], 111%; in [4], 97.9%; in assay [5] it was 27.4%; in [6] it was 76.3%. The growth in assay [7] was 96.8%; in assay [8], 67.3%; in assay [9] it was 61.9%; in assay [10], -31.4% (active).

Turning to `Cn1cc(-c2cc3ncnc(Nc4ccc(CC(=O)Nc5nc(C(C)(C)C)cs5)cc4)c3s2)cn1`, the growth in [1] is 47.5%; in assay [2] it was 32.9%; in assay [3], 43.8%; in assay [4], 93.1%; in [5], 54.3%; in assay [6], 85%. The growth in [7] is 36.9%; in assay [8], 46.4%; in [9], 34.4%; in assay [10], 65.8%.

Consider `COc1ccc(/C=N/N=C(/c2ccccc2)c2ccc3nc(-c4ccc(Cl)cc4)[nH]c3c2)cc1`, for which the growth was 91.1% in assay [1]; 77% in assay [2]; 84.3% in assay [3]; 99.3% in [4]; 90% in [5]; 106% in [6]. For the same compound, the growth in [7] was 72.9%; in assay [8] it was 75.1%; in [9], 76.9%; in assay [10], 72%.

As for `Cc1ccc(C(=O)Nc2ccc(CNCCN3CCOCC3)c(C(F)(F)F)c2)cc1C#Cc1cnc2cccnn12`, the growth is 21.5% in [1]; 20.5% in [2]; 47.9% in assay [3]; 15.4% in assay [4]; 18.9% in [5]; -11.9% (active) in [6]. Besides, the growth is 4.82% (active) in [7], 19.2% in [8], 14.2% in assay [9] and -18.8% (active) in assay [10].

As for `Nn1c(=O)n(-c2cccc(C(F)(F)F)c2)c(=O)c2cc(-c3ccc(F)cc3F)ccc21`, the growth in assay [1] is -6.15% (active); in assay [2], 16.5%; in assay [3] it was 5.15% (active); in assay [4], 2.28% (active); in assay [5] it was 6.49% (active); in assay [6] it was -35.6% (active). The growth was -2.03% (active) in [7], 5.13% (active) in assay [8], 45.7% in [9] and 65.2% in assay [10].

On to `CCc1cc(OC(=O)N2CCC(N3CCCCC3)CC2)ccc1Nc1cc(-c2ccc(-n3cccn3)cc2)[nH]n1`, for which the growth in assay [1] was 80.3%; in assay [2], 77.9%; in [3], 101%; in [4], 66.3%; in assay [5] it was -15.5% (active); in assay [6], 103%. The growth in [7] was 96.2%; in [8], 53.8%; in assay [9], 58%; in [10], 60.1%.
